NS1 inh = qHTS Assay for Inhibitors of Influenza NS1 Protein Function; Potency, µM (top dose mostly 46.1 µM), without a hit: top-dose activity, positive = more growth; hit rate 0.4% among 270,000; AID 2326, 2010; note: potency is the fitted concentration of half-maximal effect; actives are rising curves; nearly all actives have a fitted effect of over 50% in size
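In this qHTS, NS1 from influenza A is expressed in budding yeast, where it slows growth. Cells are switched from glucose to 2% galactose medium (pH 6.0, -URA), treated with compound, and growth recovery is read at OD600.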
Shiga toxin inh = A qHTS for Small Molecule Inhibitors of Shiga Toxin. Vero cells, Shiga toxin protein synthesis inhibition reporter. inhibition, % at 38.7 µM. hit rate 9.2% among 290,000; in the data active = inhibition mostly above about 28%, no sharp cut-off; inactive = mostly below about 43%; note: 0% is about no effect
SARS PLpro yeast = qHTS of Yeast-based Assay for SARS-CoV PLP; S. cerevisiae expressing SARS-CoV PLpro, growth rescue; Potency, µM (top dose mostly 32.9 µM), for inactives: at the top dose activity, positive = growth rescue, hits mostly activators; hit rate 0.19% among 330,000; note: potency is the fitted concentration of half-maximal effect; 0% is about no effect; nearly all actives have a fitted effect of over 55% in size
Cycloheximide cs = Cycloheximide Counterscreen for Small Molecule Inhibitors of Shiga Toxin; cell reporter, cycloheximide protein synthesis inhibition counterscreen; hit rate 12% among 300,000; max response, %; AID 2314, 2010; in the data active = max response mostly above about 13%, no sharp cut-off; inactive = mostly below about 14%; note: read at 38.3 µM for the half of the compounds with a filed dose; 0% is about no effect
The depositor's hits bear a star. Sampled rows, rich in hits. Any-hit rate of the full collection: about 12%. Unless noted, calls come from the whole dose curve.

COc1cc(C2Nc3ccc4ncccc4c3C3=C2C(=O)CCC3)ccc1O (stereo not drawn) was read as NS1 inh -4%, Shiga toxin inh 20, SARS PLpro yeast -4% and Cycloheximide cs 21*.
CCc1ccc2[nH]c(=O)c(C(c3nnnn3CCOC)N3CCN(c4ccc(F)cc4)CC3)cc2c1 (stereo not drawn) was read as NS1 inh -11%, Shiga toxin inh 18, SARS PLpro yeast 2% and Cycloheximide cs 2.
For COc1ccc(C2CC(c3ccc(OC)cc3OC(C)=O)=NN2C(=O)c2ccccc2)cc1 (stereo not drawn) the results were NS1 inh 7%, Shiga toxin inh 37, SARS PLpro yeast -2% and Cycloheximide cs 14*.
`CCCc1nn2c(=O)cc(CSCC(=O)Nc3ccccc3OC)nc2s1` gave NS1 inh -11%, Shiga toxin inh -5, SARS PLpro yeast 3% and Cycloheximide cs -5.
Screening CCOC(=O)c1c(N)sc(C(=O)N2CCCC2)c1C returned NS1 inh -3%, Shiga toxin inh -6, SARS PLpro yeast -5% and Cycloheximide cs -3.
Screening CCc1ccc2nc(SCC(=O)NCC3CCCO3)c(C#N)cc2c1 (stereo not drawn) returned NS1 inh 1%, Shiga toxin inh 7, SARS PLpro yeast 1% and Cycloheximide cs 4.
Screening Cc1ccsc1C(=O)N1CCCC(N(C)Cc2ccccc2)C1 (stereo not drawn) returned NS1 inh 16%, Shiga toxin inh -10, SARS PLpro yeast 0% and Cycloheximide cs -3.
O=C(N/N=C/c1ccccc1)c1ccc2c(c1)OCO2 was read as NS1 inh 5%, Shiga toxin inh 24, SARS PLpro yeast -2% and Cycloheximide cs 25.
For Cc1cc(C(=O)CSc2nnnn2-c2ccccc2)c(C)n1CC1CCCO1 (stereo not drawn) the results were NS1 inh 2%, Shiga toxin inh 49*, SARS PLpro yeast -1% and Cycloheximide cs 58*.
For O=C(COC(=O)c1ccccc1NCCO)NCCC1=CCCCC1 the results were SARS PLpro yeast -1%.
For O=C(NCc1cccs1)C1CC(=O)N(c2ccccc2)C1 (stereo not drawn) the results were NS1 inh inconclusive, Shiga toxin inh -4, SARS PLpro yeast 4% and Cycloheximide cs -1.
Screening C[C@@H]1CN([C@@H](C)CO)C(=O)c2cccc(NS(C)(=O)=O)c2O[C@H]1CN(C)Cc1ccc(C(=O)O)cc1 returned SARS PLpro yeast -3%.
C/C(Cn1nnc2ccccc21)=N\NC(=O)c1cccc(Br)c1 was read as NS1 inh -9%, Shiga toxin inh active, SARS PLpro yeast -5% and Cycloheximide cs 24*.
COc1ccc(-c2nnc(SCC(=O)Nc3cc(C)on3)o2)cc1 was read as Shiga toxin inh 44*, SARS PLpro yeast -1% and Cycloheximide cs 33*.
Screening O=C(CCOc1ccccc1)Nc1cccc([N+](=O)[O-])c1 returned Shiga toxin inh 50*, SARS PLpro yeast 0% and Cycloheximide cs 20*.
`O=C(NCCCN1CCCC1=O)c1sc2ccccc2c1Cl` gave NS1 inh -1%, Shiga toxin inh 39*, SARS PLpro yeast -5% and Cycloheximide cs 29*.
Screening O=C(Nc1ccccc1)c1ccc(S(=O)(=O)NCc2ccco2)cc1 returned NS1 inh 14%, Shiga toxin inh -7, SARS PLpro yeast 2% and Cycloheximide cs -1.
`COc1ccc(NC(=O)CCCn2c(=O)oc3ccccc32)cc1Cl` gave NS1 inh -2%, Shiga toxin inh 64*, SARS PLpro yeast -6% and Cycloheximide cs 66*.
`Cc1cc(C)nc(CCNC(=O)c2cc(COc3ccccc3)on2)n1` gave NS1 inh -23%, Shiga toxin inh 56*, SARS PLpro yeast 0% and Cycloheximide cs 36*.
Screening COc1cc(O)cc2cc3c(c(O)c12)C(=O)CC(C)(O)O3 (stereo not drawn) returned NS1 inh 4%, Shiga toxin inh 37*, SARS PLpro yeast -1% and Cycloheximide cs 35*.
CCCn1c(C(C)Nc2nc(-c3ccc(Cl)c([N+](=O)[O-])c3)cs2)nc2cc(Cl)c(N3CCCCC3)cc21 (stereo not drawn) was read as NS1 inh 21%, Shiga toxin inh 5, SARS PLpro yeast 3% and Cycloheximide cs 3.
Screening CCCC/C(O)=C1\C(=O)CCCC1=NCCc1c(C)[nH]c2ccccc12 returned NS1 inh -9%, Shiga toxin inh 11, SARS PLpro yeast -2% and Cycloheximide cs -1.
Screening O=C(Oc1ccc2c(c1)OCC2=O)c1ccc(Cl)cc1 returned NS1 inh 0%, Shiga toxin inh 50*, SARS PLpro yeast -1% and Cycloheximide cs 22.
For CCOc1ccc(C2C(C(=O)c3ccco3)=C(O)C(=O)N2CCN2CCOCC2)cc1 (stereo not drawn) the results were NS1 inh 6%, Shiga toxin inh 54*, SARS PLpro yeast -5% and Cycloheximide cs 26*.
`C/C(=N\NC(=O)c1ccncc1)c1cccnc1` gave NS1 inh -12%, Shiga toxin inh 39, SARS PLpro yeast -6% and Cycloheximide cs 11.
`CCn1c(=O)c(C(=O)Nc2ccccc2C)c(O)c2ccccc21` gave NS1 inh 9%, Shiga toxin inh active, SARS PLpro yeast 23% and Cycloheximide cs 16.
Screening Cc1ccc(-c2nnc(N(C)C(=O)c3ccccn3)s2)cn1 returned NS1 inh -9%, Shiga toxin inh 12, SARS PLpro yeast -2% and Cycloheximide cs 13*.
